From PubChem BioAssay AID1863 (Southern Research Specialized Biocontainment Screening …, 2009)
The campaign covered roughly 300,000 compounds. About 480 (0.16%) were called active. These entries were drawn from the full list. Measured potencies and affinities stand elsewhere. Values without a mark were called inactive.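 How the source made its calls: active means inhibition over 29.93%, a cutoff 3 SD above the screen mean, later confirmed by dose response; inconclusive means inhibition over 29.93% but no dose response follow-up; inactive means inhibition at most 29.93% or unconfirmed.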

Experiment: PhoP-dependent GFP reporter repression – Salmonella Typhimurium, primary screen (AID 1863);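 further: 0% = low Mg2+ inducing control and 100% = high Mg2+ repressing control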
Details: S. Typhimurium PhoP-regulated promoter GFP reporter, 4 h; at 50 µM; active compounds read high

Structure (SMILES) | inhibition [%]
CNC(=O)c1cn(-c2ccc(Cl)cc2)c(=O)c2ccccc12 | -7.59
Cc1c(O)ccc2c(O)c(NC(=O)c3ccc4c(c3)CCC(C)(C)O4)c(=O)oc12 | -3.81
CO[C@@H]1[C@@H](OC(N)=O)[C@@H](O)C(Oc2ccc3c(O)c(NC(=O)c4ccc(O)c(CC=C(C)C)c4)c(=O)oc3c2C)OC1(C)C (stereo partly specified) | 12.3
CCC1=C(c2ccc(C)cc2)S(=O)(=O)N=C1N1CCC(C(=O)NCCCN2CCCCC2)CC1 | -2.43
Nc1cccc2nsnc12 | -14.7
COc1ccc(-n2nc3cc(N)c(Br)cc3n2)cc1 | -2.59
CCOC(=O)CCCNC(=O)CSc1nnc(-c2ccccc2)c(-c2ccccc2)n1 | -8.06
COC(=O)c1c(C)[nH]c(O)c1C=Nc1ccc(Oc2ccccc2)cc1 | -5.37
CO[C@H]1C=CO[C@@]2(C)Oc3c(C)c(O)c4c(O)c(c5c(nc6cc(C)ccn65)c4c3C2=O)NC(=O)C(C)=CC=C[C@H](C)[C@H](O)[C@@H](C)[C@@H](O)[C@@H](C)[C@H](OC(C)=O)[C@@H]1C | -3.25
CC(/C=C/c1ccccc1F)=N\NC(=O)c1cccc(F)c1 | 3.59
O=S(=O)(NCC1CCCO1)c1ccc(NS(=O)(=O)c2ccc(F)cc2)cc1 (stereo unspecified) | 0.92
N#C/C(=C(/O)CSc1ncn[nH]1)c1nc2ccccc2[nH]1 | 6.19
Cc1ccccc1/C=N/Nc1ccc(Cl)nn1 | 1.24
Fc1ccccc1/C=N/Nc1ccc(Cl)nn1 | -8.24
C=CCN=C1CC(C)(C)C(C(=O)OC)C(O)=C1C(=O)CCC (stereo unspecified) | -0.51
COc1ccc(Cc2nnc(Nc3ccc(C)cc3)o2)cc1OC | 1.4
O=S(=O)(c1ccc2c(c1)OCCO2)N1CCN(Cc2ccc3c(c2)OCO3)CC1 | -0.33
CN1/C(=C\C=N\O)C(C)(C)c2ccccc21 | -8.82
Fc1ccc(CNCc2ccccc2Cl)cc1 | 5.07
c1csc(CNCc2ccncc2)c1 | -5.07
COc1ccccc1CNCc1ccc(C)cc1 | 8.2
COc1cc(CNCCc2ccc(F)cc2)ccc1OCc1ccc(Cl)nc1 | 23.3
COc1ccccc1CNC(=S)NCc1ccc(F)cc1 | -5.45
Brc1ccc(CNCc2cccs2)cc1 | 10.4

Structure (SMILES) | inhibition [%]
COc1ccc(NC(=O)COC(=O)CCCc2c[nH]c3ccccc23)cc1 | -12.1
Cc1cc(C)n(C(=O)Cn2nc(C)c(Cl)c2C)n1 | 3.42
O=C(c1ccccc1F)N1CCN(S(=O)(=O)c2ccc3c(c2)OCCO3)CC1 | 6.03
Cc1c(NC(=O)CSc2nnnn2-c2ccc(F)cc2)c(=O)n(-c2ccccc2)n1C | -6.82
O=C1NC(C(F)(F)F)(C(F)(F)F)N=C2SC=CN12 | -6.31
O=c1[nH]nc(-c2ccc(F)cc2)cc1Cc1ccc(F)cc1 | -10.7
O=C(Nc1cccc(Cl)c1)Nc1ccnc(-c2cccnc2)n1 | 5.1
CCOC(=O)N1CCN(Cc2cc(Cl)c3cccnc3c2O)CC1 | -0.11
Oc1c(CN2CCN(c3ccccn3)CC2)cc(Cl)c2cccnc12 | 20.1
O=C(Oc1c(CN2CCOCC2)cc(Cl)c2cccnc12)c1ccc(F)cc1 | 29.7
Oc1c(CN2CCN(c3ccccc3)CC2)cc(Br)c2cccnc12 | 4.78
CCCNC(=O)Nc1ccc(F)c(Cl)c1 | -2.59
COc1ccc(CNc2nc(NCc3ccc(OC)cc3)n(S(C)(=O)=O)n2)cc1 | -5.9
Cc1c(NC(=O)/C(C#N)=C/c2ccccc2)c(=O)n(-c2ccccc2)n1C | 0.82
CCc1ccc2nc(N)sc2c1 | 1.27
O=C(N/N=C/c1ccc(Cl)s1)C(O)c1ccccc1 (stereo unspecified) | -4.15
Cc1cc(C(=O)N/N=C/c2ccc(C)s2)n[nH]1 | 11.3
Cc1[nH]cnc1C(=O)N/N=C/c1ccc([N+](=O)[O-])s1 | 4.75
O=C(N/N=C/c1ccc([N+](=O)[O-])s1)c1ccccc1 | -2.83
O=C(CSc1nnc(-c2ccccn2)o1)Nc1ccccc1 | -5.62
CCc1ccccc1NC(=O)c1cc(-c2cccs2)on1 | -12.5
COC(=O)c1cc(N=C(N)N=C(N)N)cc(C(=O)OC)c1 | -9.38
O=c1c2ccccc2nc2c3ccccc3c(Cl)nn12 | 4.87
Cc1ccc(OCCC(=O)OCC(=O)Nc2cc(C)cc(C)c2)cc1 | -5.06

Structure (SMILES) | inhibition [%]
Cc1cc(NC(=O)COC(=O)C2=COCCO2)c([N+](=O)[O-])cc1C | -7.57
Cc1ccccc1NCc1ccc(O)c2ncccc12 | -2.12
Oc1ccc(CNc2ccccc2)c2cccnc12 | 5.74
Oc1ccc(CN2CCN(c3ccccc3)CC2)c2cccnc12 | -1.49
COc1ccccc1N1CCN(Cc2ccc(O)c3ncccc23)CC1 | 18.9
Oc1ccc(CN2CCC(Cc3ccccc3)CC2)c2cccnc12 | 10.7
COCc1ccc(O)c2ncccc12 | -1.56
COCc1cc(CN2CCN(C)CC2)c(O)c2ncccc12 | 6.95
Oc1cc2c(cc1CN1CCc3ccccc3C1)OCO2 | -4.04
CC(=O)Nc1ccc(S(=O)(=O)NC(C)C(=O)NC(C)c2ccccc2)cc1 (stereo unspecified) | -5.32
Cc1ccccc1OCC(=O)NC(=S)Nc1ccccc1N1CCN(S(C)(=O)=O)CC1 | -1.77
CC1=C(C(=O)OC(C)C)C(c2ccsc2)NC(=O)N1C (stereo unspecified) | -5.45
Cc1ccc(S(=O)(=O)NCCC(=O)NCC(=O)Nc2c(C)cccc2C)cc1C | -4.98
Cc1nc2ccccc2n1CCCOc1ccccc1 | 5.12
OC(COc1ccc(Cl)cc1)CN1CCC(Cc2ccccc2)CC1 (stereo unspecified) | -10.4
CC1(C)CCC(=O)C=C1Nc1ccc(F)c(Cl)c1 | -5.11
CCC(CC)C1=NN2C(=N)/C(=C/c3ccc(OC(=O)c4ccco4)cc3)C(=O)N=C2S1 | -9.8
C=CCN(c1ccccc1)S(=O)(=O)c1cccc(C(=O)N2CC(C)CC(C)C2)c1 (stereo unspecified) | -1.91
CCCOc1ccc(C(C)(O)CN2CCOCC2)cc1 (stereo unspecified) | 6.65
CCOC(=O)C1CCN(Cc2ccc(O)c3ncccc23)CC1 | 6.23
Oc1ccc(CN2CCCCC2)c2cccnc12 | 8.92
CN(Cc1ccccc1)S(=O)(=O)c1ccccc1[N+](=O)[O-] | 6.63
CCn1cc(C(=O)O)c(=O)c2cnc(N3CCN(C(=S)Nc4ccccc4Cl)CC3)nc21 | 14.7
COc1ccccc1NC(=S)N1CCN(c2ccccc2F)CC1 | -4.74

Structure (SMILES) | inhibition [%]
CCn1cc(C(=O)NC(C)C)c(=O)c2cc(F)c(N3CCN(C(=O)c4ccco4)CC3)cc21 | 3.82
COc1ccc(CCNC(=O)C(C(=O)c2ccc(F)cc2)n2ccccc2=O)cc1OC (stereo unspecified) | 7.45
Cc1cc(C)n(CCNS(=O)(=O)c2ccc(C)c(C)c2)n1 | 5.17
CC(C)(C)NC(=O)NC(=O)CSc1ncn[nH]1 | 4.4
O=C(NC(=S)NNC(=O)c1cc2ccccc2cc1O)c1ccco1 | -4.81
O=C(NNC(=O)c1ccccc1O)c1ccco1 | 4.25
O=C1CC(c2cc([N+](=O)[O-])ccc2Cl)c2c(ccc3ccccc23)N1 (stereo unspecified) | -8.09
COc1cccc(/C=C/C(=O)OCC(=O)Nc2ccccc2Sc2ccccc2)c1 | 14.5
COC(=O)C1=CO[C@@H](OC2OC(CO)C(O)C(O)C2O)[C@@H]2[C@@H](C)[C@@H](O)C[C@H]12 (stereo partly specified) | -2.72
Cc1ccc(C)c(/C(O)=C2/C(=O)C(=O)N(CCN3CCOCC3)C2c2ccc(C)o2)c1 (stereo unspecified) | 3.28
Cc1ccc(S(=O)(=O)Oc2ccc(/C=N/NC(=O)c3nn(C)cc3Cl)cc2)cc1 | 1.65
Cc1ccccc1NC(=O)Cn1nc(-c2ccc(Cl)s2)ccc1=O | -3.56
O=C(c1cnc2n(c1=O)CCS2)N1CCN(C(c2ccccc2)c2ccc(Cl)cc2)CC1 (stereo unspecified) | 3.09
O=C1CN(/N=C/c2ccc([N+](=O)[O-])o2)C(=O)N1 | -5.89
O=C(O)/C=C/c1ccc([N+](=O)[O-])o1 | 23.2
COc1ccc2nc(Nc3ccc4c(c3)OCO4)sc2c1 | 14
CC(C)CN(C(=O)COC(=O)CCCc1nc2ccccc2s1)c1c(N)n(Cc2ccccc2)c(=O)[nH]c1=O | -9.27
O=C(NCCCc1ccccc1)c1ccc(-n2cncn2)c([N+](=O)[O-])c1 | 2.7
O=c1[nH]cc(-c2ccccc2)c(=O)[nH]1 | -0.675
O=c1[nH]cc(O)c(=O)[nH]1 | 6.24
O=[N+]([O-])c1ccccc1/C=N/n1c(C2CCCCC2)n[nH]c1=S | 8.51
c1ccc(-n2c3ccccc3c3ccccc32)cc1 | -2.33
Cn1c(-c2ccccc2)c(CCO)c2ccccc21 | -0.97
O=C(CN(Cc1ccc(Br)cc1)S(=O)(=O)c1ccccc1)NCC1CCCO1 (stereo unspecified) | -5.51
